# Values joined by “and” are separate entries in the source; they are usually repeats but may differ in a detail not shown here. Identical values can stand only once. Out of some 290,000 compounds screened, about 370 (0.13%) were called active.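 The calls were made as follows: active = spots per cell inhibited over 60%, with over 100 cells counted and total cytoplasm intensity under 500,000; inconclusive = wells with under 100 cells, flagged as likely toxic; inactive = the rest.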 The full list was thinned out, with actives kept by preference. Measured potencies and affinities stand elsewhere. Some structures have more than one record in an assay (separate samples or runs), and their calls can disagree.
# Target: G-protein coupled receptor 55 (Homo sapiens) (UniProt Q9Y2T6)
# Sequence (Q9Y2T6 whole entry, looked up): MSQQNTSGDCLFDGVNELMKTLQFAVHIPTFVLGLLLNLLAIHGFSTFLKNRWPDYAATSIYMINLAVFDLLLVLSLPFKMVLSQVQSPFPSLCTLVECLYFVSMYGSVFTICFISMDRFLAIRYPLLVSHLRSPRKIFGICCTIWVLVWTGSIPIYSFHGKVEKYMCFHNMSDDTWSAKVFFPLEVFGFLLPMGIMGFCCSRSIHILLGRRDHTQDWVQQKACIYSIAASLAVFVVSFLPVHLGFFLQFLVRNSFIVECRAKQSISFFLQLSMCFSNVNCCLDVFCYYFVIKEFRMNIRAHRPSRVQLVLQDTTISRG
# Test: inhibition of LPI-stimulated GPR55 beta-arrestin translocation – imaging, U2OS, beta-arrestin-GFP, LPI agonist, primary screen (AID 2013);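 also: U2OS cells stably carrying GPR55 and arrestin-GFP stimulated by 5 µM LPI near EC80; imaged beta-arrestin-GFP aggregate spots per cell after agonist stimulation; plate controls were LPI-stimulated DMSO wells for no effect and DMSO wells without LPI for full effect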
# Details: LPI antagonism, at 10 µM, stronger effect = higher value
row,Structure (SMILES),inhibition
1,CCCCn1c(N)c(N(CC(C)C)C(=O)C2CCN(C(=O)c3ccc(F)cc3)CC2)c(=O)[nH]c1=O,-8.6% (inactive)
2,CC(=O)Nc1cccc(C(=O)OCC(=O)c2ccccc2Cl)c1,-0.6% (inactive)
3,Cc1ccc(CNC(=O)c2nnn(CC(=O)Nc3cccc(C)c3C)c2N)cc1,18.1% (inactive)
4,CCn1cc(CN2CCC(C(=O)Nc3ccc(Oc4ccccc4)nc3)CC2)cn1,17% (inactive)
5,CNc1oc(C)nc1S(=O)(=O)c1ccccc1,-6.5% (inactive)
6,Cc1ccc(C(=O)Nc2ccccc2N2CCCC2)cc1,-6.2% (inactive)
7,CC(=O)N(c1ccccc1)C1CC(C)N(C(=O)c2ccccc2)c2ccccc21 (stereo not given),13.6% (inactive)
8,CC/C(=N/N=C(\CC)c1ccccc1)c1ccccc1,20.4% (inactive)
9,CC1=NN(c2ccccc2)C(=O)/C1=C/C=C/c1ccccc1,5.8% (inactive)
10,COC(=O)C1=C(C)N(Cc2ccccc2)C(=NCCCCO)N[C@H]1c1ccccc1,-6.4% (inactive)
11,COc1cc(C2c3c(oc4cc(C)c(C)cc4c3=O)C(=O)N2c2cc(C)ccn2)ccc1O (stereo not given),2.8% (inactive)
12,Oc1ccc(-c2c(-c3ccsc3)sc3ccccc23)cc1,6.5% (inactive)
13,COc1ccc(OC)c(-c2csc(N(CC3CCCO3)C(=O)Cc3ccccc3)n2)c1 (stereo not given),17.6% (inactive)
14,O=C1CC(SC(=Nc2ccccc2)Nc2ccccc2)C(=O)N1c1ccc(Cl)cc1 (stereo not given),6.2% (inactive)
15,CC(C)(C)OC(=O)N1CCC(c2c(C(=O)NC3CC3)cnn2-c2ccc(Cl)cc2)CC1,4.1% (inactive)
16,COc1ccc2[nH]c(=O)c(COC(=O)c3ccco3)cc2c1,-0.6% (inactive)
17,Cn1c(=O)n(CCc2ccccc2)c(=O)c2c1nc1n2CCCN1c1ccccc1,8.1% (inactive)
18,Cc1cc(C2(c3ccc(O)c(C)c3)C(=O)Nc3ccccc32)ccc1O,5% (inactive)
19,CC(=O)Oc1ccc2ccccc2c1C(NC(=O)Cc1ccccc1)c1ccc(Cl)cc1 (stereo not given),3.5% (inactive)
20,CCCCNC(=O)N1c2ccccc2CC1C (stereo not given),7.4% (inactive)

row,Structure (SMILES),inhibition
1,CC[C@H](C)[C@@H](NC(=O)O[C@@H]1C(=O)c2cc(Br)ccc2O[C@H]1c1ccc2c(c1)OCO2)C(=O)OC,-3.7% (inactive)
2,CCOC(=O)/C(C#N)=C/c1cn(CCC(=O)O)nc1-c1cccc(Br)c1,1.6% (inactive)
3,COc1cc(C2c3c(oc4ccc(C)cc4c3=O)C(=O)N2c2cc(C)ccn2)cc(OC)c1OC (stereo not given),17.6% (inactive)
4,S=C(Nc1ccccc1Oc1ccccc1)Nc1cccc(Cl)c1Cl,-5.2% (inactive)
5,CCOC(=O)c1cnc2c(c(C)nn2C)c1Oc1ccc(OC)cc1,24.7% (inactive)
6,COC(=O)C1=C(C)N(Cc2cccnc2)C(=O)C1,-5.2% (inactive)
7,O=C(Nc1ccc(C(O)(C(F)(F)F)C(F)(F)F)cc1)c1ccc(Cl)c([N+](=O)[O-])c1,88.6% (active)
8,O=C(COc1ccc(Cl)cc1Cl)Nc1ccc(S(=O)(=O)NC2=NCCCCC2)cc1,3.6% (inactive)
9,Cc1ccccc1C(=O)NC(=S)NCCC1=CCCCC1,1% (inactive)
10,Cc1ccc(-c2cc(C(=O)Nc3ccc(S(=O)(=O)Nc4cc(C)on4)cc3)c3ccccc3n2)c(C)c1,32.5% (inactive)
11,N[C@@H](Cc1cc(I)c(Oc2ccc(O)c(I)c2)c(I)c1)C(=O)O,6.9% (inactive) and 99.2% (active)
12,COc1cc(OC)c(-c2sc(Nc3ccccc3)n[n+]2-c2ccc(F)cc2)cc1OC,-3% (inactive)
13,Cc1ccc(-c2c3c(=O)n(C)c(=O)n(C)c3cn2N2CCOCC2)cc1,-4% (inactive)
14,Oc1oc(-c2ccc(Br)cc2)nc1C=Nc1ccc(Br)cn1,-0.2% (inactive)
15,O=C(NC12CC3CC(CC(C3)C1)C2)c1ccc(Br)o1,13% (inactive)
16,Cc1cc(C)cc(-c2nnc(SCC(=O)c3ccc4c(c3)OCCO4)o2)c1,-7.3% (inactive)
17,CC(C(=O)Nc1ccc(S(=O)(=O)N2CCOCC2)cc1)N(c1ccccc1)S(C)(=O)=O (stereo not given),2.6% (inactive)
18,CNC(=S)NC1(C)CCS(=O)(=O)C1 (stereo not given),-1.4% (inactive)
19,CC(=O)Oc1ccc(C(=O)Cc2ccccn2)c(O)c1,1% (inactive)
20,COC(=O)COc1ccc(S(=O)(=O)NCc2ccco2)cc1,10.1% (inactive)

row,Structure (SMILES),inhibition
1,CCCn1cc(CN2CCC(n3nccc3NC(=O)c3ccc4c(c3)OCO4)CC2)c(C)n1,6% (inactive)
2,CC1=CC(C)(C)N2C(=O)C3(NCCc4c3[nH]c3ccccc43)c3cccc1c32 (stereo not given),18.2% (inactive)
3,CN1C2CCC1/C(=C\c1ccccc1)C(=O)/C2=C\c1ccccc1,15.1% (inactive)
4,Cc1ccc(-c2nn(-c3ccccc3)c3[nH]c(=O)c(CNCc4ccccc4)cc23)cc1,11.1% (inactive)
5,COc1cccc(NC(=O)COC(=O)C2C3CC4OC(=O)C2C4C3)c1 (stereo not given),2.1% (inactive)
6,Cc1[nH]nc2c1/C(=N/O)CC(c1ccccc1)C2 (stereo not given),-5.5% (inactive)
7,Cc1ccc(OCCN2CCN(CC(O)Cn3c4ccccc4c4ccccc43)CC2)cc1 (stereo not given),72.6% (active)
8,CCOC(=O)CC(NC(=O)CCS(=O)(=O)c1ccc2c(c1)n(C)c(=O)c(=O)n2C)c1ccc(C)cc1 (stereo not given),10.2% (inactive)
9,O=C1CC(SC(=Nc2ccccc2)Nc2ccccc2)C(=O)N1c1cccc(Cl)c1 (stereo not given),17.2% (inactive)
10,COC(=O)c1sc(NC(=O)c2c(F)cccc2F)c(C#N)c1C,-4.7% (inactive)
11,CCCCNC(=S)N(C)/N=C/c1sc(N2CCCCC2)nc1-c1cccs1,11.7% (inactive)
12,CCc1ccc(CCC(=O)Nc2nccs2)o1,2.3% (inactive)
13,Cc1csc(NC(=O)CCC(=O)N(CC(=O)NC2CCCCC2)c2ccccc2)n1,7.7% (inactive)
14,CCOC(=O)/C(C#N)=C\c1cccnc1,0.9% (inactive)
15,[N-]=[N+]=N[C@@H](CCN1CC[C@H](NC(=O)OCc2ccccc2)CCC1=O)c1ccccc1,6.9% (inactive)
16,CC(C)(C)C1=CC=C(C(C)(C)C)C(=O)C1=O,-11.4% (inactive)
17,Cc1ccc(C(c2nnnn2C2CCCCC2)N2CCc3ccccc32)cc1 (stereo not given),4.6% (inactive)
18,CN(C)c1nccc(N(Cc2ccccc2)Cc2ccccc2)c1C#N,49.1% (inactive)
19,S=C(Sc1ccc(Cl)cc1)Sc1ccc(Cl)cc1,91.8% (active)
20,CN(C(=O)c1ccccc1OCc1ccc(Cl)cc1)c1ccccc1,4.2% (inactive)

# Source: PubChem BioAssay AID2013 (Sanford-Burnham Center for Chemical Genomics, 2009)
